Data on 40 compounds can be found in PubChem BioAssay (NCI).

Structures are written as SMILES. The panel holds about 83,000 compounds, 20% with a hit somewhere; the sample as a whole holds those more often.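 Activity criterion: percent growth below 10, measured after cells in 96-well plates were exposed to a single compound concentration for 48 hours.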 Unmarked numbers belong to inactive results. The source made the active and inactive calls.

This experiment deals with IGROV1 ovarian. The experiment is described as follows: NCI-60 one-dose screen, 48 h (100 = growth as untreated, 0 = no growth, -100 = all killed). The settings on record: 10 µM unless noted.
On to `O=C(Nc1nc2ccc(C(=O)N3CCN(/C=C/c4ccccc4)CC3)cc2s1)c1ccc(NCCc2ccccc2)c([N+](=O)[O-])c1`, for which the growth is 64.3%.

As for `COC12C=C/C(=C(/C(=O)OCc3ccncc3)C(=O)CCCCCCCCC3(OC)C=C/C(=C(/C(=O)OCc4ccncc4)C(=O)CCCCCCCC1)O3)O2`, the growth was -32.2% (active).

For `Cc1ccc2c(n1)C(=O)C(Br)=C(C1CCCC1)C2=O`, the growth was 96%.

`C#COc1cccc(Nc2c(C#N)cnc3ncc(NC(=O)CCl)cc23)c1`: the growth was 14.1% [6.25 µM].

Regarding `COc1cc(-c2csc(NC(=O)c3ccc(N4CCOCC4)c(C(F)(F)F)c3)n2)cc(OC)c1OC`, the growth is 29.5%.

Turning to `CC/C=C\C[C@H](O)C/C=C1/C(=O)C=C[C@@H]1C/C=C\CCCC(=O)N(C)C`, the growth is 11.5%.

For `Oc1c(I)cc(I)cc1CNCCN(Cc1ccccn1)Cc1ccccn1`, the growth was -66.3% (active).

With `CC1=C([Se]CC(OC(=O)CC[Se]c2ccccc2)C(=O)NC(C)(C)C)C(=O)c2ccccc2C1=O` (stereo not given), the growth was -19.2% (active).

For `Cc1cn(-c2cc(NC(=O)c3cncc(C#Cc4cnc(N)c5ncccc45)c3)cc(C(F)(F)F)c2)cn1`, the growth is 62.3%.

`CC(C)c1ccc(-n2c(=S)[nH]c3sc4cc(O)ccc4c3c2=O)cc1`: the growth was 91.4%.

`COc1ccccc1CNc1c2ccccc2nc2ccccc12`: the growth was 26.3%.

As for `COC(=O)c1nc(-c2ccccc2)oc1S(=O)(=O)Cc1ccccc1`, the growth is 85.6%.

For `O=C1/C(=C/c2ccccc2Br)COc2ccc(O)cc21`, the growth is 78.6%.

In the case of `C/C(Cc1ccc(Cl)cc1)=C(\c1ccc(O)cc1)c1ccc(Cl)cc1`, the growth was 96.8%.

As to `COC12C=C/C(=C(/C(=O)OCc3ccncn3)C(=O)CCCCCCCCC3(OC)C=C/C(=C(/C(=O)OCc4ccncn4)C(=O)CCCCCCCC1)O3)O2`, the growth was -27.1% (active).

Turning to `CCc1ccccc1-n1c(-c2ccc(OC)cc2)cc(-c2ccc(OC)cc2)c(C#N)c1=O`, the growth is 85.5%.

In the case of `COCCn1cc(-c2csc(-c3cn(C)c4ccc(Br)cc34)n2)c2cccnc21`, the growth was 80.2%.

Take `C=CCc1c(O)c(C(=O)/C=C/c2ccccc2)c(OC)c2ccoc12`: the growth is 54.7%.

In the case of `COc1cc(-c2nc3sccn3c2-c2ccnc(NCCNS(=O)(=O)c3ccccc3)n2)ccc1F`, the growth was 43.1%.

As for `O=c1c2cnn(-c3ccccc3)c2n2c(CN3CCOCC3)nnc2n1-c1ccccc1`, the growth was 109%.

Consider `O=C1C(Cl)=C(Nc2ccc(S(=O)(=O)N3CCOCC3)cc2)C(=O)c2ccccc21`, for which the growth was 62.5%.

Regarding `O=C(COc1ccc(-c2nc3cc(Cl)c(Cl)cc3[nH]2)cc1)N=Nc1c(O)[nH]c2ccc(Cl)cc12`, the growth was 79.9%.

As for `CC1CCc2c(C(=O)Nc3ncc(Cc4cccc([N+](=O)[O-])c4)s3)csc2C1` (stereo not given), the growth is 30.7%.

For `CC(C)(Sc1cc(C(C)(C)C)c(O)c(C(C)(C)C)c1)Sc1cc(C(C)(C)C)c(OC(=O)CCCC(=O)O)c(C(C)(C)C)c1`, the growth is 57.4%.

For `CCSc1oc(-c2ccccc2)nc1[P+](c1ccccc1)(c1ccccc1)c1ccccc1`, the growth is 5.02% (active).

Regarding `C#CCOC(=O)/C=C/c1cn(-c2ccccc2)nc1-c1ccc(OC)cc1`, the growth is 74%.

`Cc1ccc(CNc2ccc3nc(CCC4CCCCC4)[nH]c3c2)cc1`: the growth was 25.6%.

As to `CCn1c(SCC(=O)N/N=C(\C)c2ccc(Cl)cc2)nc2c1c(=O)n(C)c(=O)n2C`, the growth was 96.5%.

`COc1ccc(\C=N/N=C(N)/C(N)=N\N=C/c2ccc(OC)cc2)cc1`: the growth was 122%.

In the case of `c1cc2c(ccc3[nH]c(-c4ccc5[nH]ncc5c4)c4c(c32)CCCC4)n1`, the growth was 67.6%.

On to `Cc1ccc2c(Cn3cc(CSc4nc5ccccc5o4)nn3)cc(=O)oc2c1`, for which the growth was 107%.

With `C=C(C)[C@@H]1CCC[C@]2(COS(=O)(=O)c3ccc(C)cc3)CC[C@]3(C)[C@@H](CC[C@@H]4[C@@]5(C)CCCNC(C)(C)[C@@H]5CC[C@]43C)[C@@H]12`, the growth was -87.1% (active).

With `COC(=O)c1c(C)c2n(c1C)C(=O)C(c1ccccc1)=C2`, the growth was -8.44% (active).

Consider `COc1cc2cc(NCc3cccc(Cl)c3)nc(C)c2cc1OC`, for which the growth is 24.6%.

As to `CCN(CC)Cc1cc(C=C2C(=O)NC(=S)NC2=O)cc(OC)c1O`, the growth was 112%.

Regarding `Cc1cc(=O)oc2cc(OCc3nn4c(Nc5nc6ccccc6s5)c(-c5ccccc5)nc4s3)ccc12`, the growth was 89.2%.

On to `COc1ccc(C(=O)N2c3ccccc3Sc3ccccc32)c(OC)c1`, for which the growth was 52.5%.

Turning to `Cc1c(-c2ccc(O)cc2)n(Cc2ccc(OCCN3CCCCCC3)cc2)c2ccc(O)cc12`, the growth was 85.7%.

`Cc1ccc(Nn2c(SCC(=O)Nc3nc(-c4ccccc4)cs3)nc(C)c2C)cc1`: the growth is 86%.

As to `CC(C)c1ccc(C(=O)Nc2nc3ccc(O)c(CN(C)C)c3s2)cc1`, the growth is 80.7%.
